Among all 150,000 compounds or so, about 540 (0.36%) showed an effect of 50% or more. This is one part of a sample in which strong results are shown more often than they occur.

For orientation: % Inhibition means the drop in the measured response relative to a control, in per cent.

This test has as its system Plasmodium falciparum. The experiment in a line: Primary screen in NF54 nanoGlo assay, in single point, at 2uM, 72h; a lower Z score goes with more inhibition. The test is classed as functional, Erythrocyte. Conditions: timepoint 72 hour.
For the compound `CN1CCC(N(Cc2ccccc2)C(=O)c2cc3cnccc3[nH]2)CC1`, the “% Inhibition” value turned out to be 52% and the Z score is on record as -7.83.
In the case of `O=C(NC1CNCCC1O)c1cc2c(Cl)cccc2[nH]1` (centres undefined), the “% Inhibition” value is listed as -3% and the Z score turned out to be 0.71.
For the compound `O=C(NCC1CC1)c1cc2c(OCc3ccc(Cl)cc3)cccc2[nH]1`, the “% Inhibition” value came out at 51% and the Z score is listed as -9.
As for `Cc1cc(N2CCC(N(C)Cc3nc4ccc(F)cc4[nH]3)CC2)ncn1`, the “% Inhibition” value is listed as -13% and the Z score came out at 2.24.
As for `CCOc1ccc2nc(CN(CC)CC3CCN(C4CCN(C)CC4)CC3)ccc2c1`, the “% Inhibition” value is given as 80% and the Z score was -13.89.
`c1ccc(CCC23CN(Cc4ccccn4)CC2CN(Cc2ccns2)C3)cc1` (centres undefined): the “% Inhibition” value is 86% and the Z score is -17.09.
`Cn1cc(CC(=O)N2CC3CN(Cc4ccns4)CC3(CO)C2)c2ccccc21` (centres undefined): the “% Inhibition” value is recorded as -3% and the Z score is reported as 0.46.
Turning to `C[C@@H](c1cc2ccccc2o1)N(C)CCC(=O)N1CCN(c2ccc(F)cc2)CC1`, the “% Inhibition” value is recorded as -2% and the Z score came out at 0.48.
With `O=C(c1ccnc2ccccc12)N1CCN(C2CCOCC2)CC1`, the “% Inhibition” value is listed as -6% and the Z score is reported as 0.98.
For `O=C1CN(C(=O)c2ccnc3ccccc23)CCN1Cc1ccccc1F` the same measures were 68% and -13.41.
Turning to `CN(CC(=O)N[C@H]1CCCN(c2cnccn2)C1)C1CCNCC1`, the “% Inhibition” value was -7% and the Z score was 1.05.
Taken in the same sequence, the figures for `Cc1noc(-c2ccnc(NC[C@H]3CCN(CC(F)(F)F)C3)c2)n1` were 2% and -0.25.
For `Cc1noc(-c2ccnc(NCCc3coc(-c4ccccc4)n3)c2)n1` the same measures were 0% and -0.05.
Take `Cc1noc(-c2ccnc(NC[C@@H](c3ccccn3)N3CCOCC3)c2)n1`: the “% Inhibition” value is 95% and the Z score was -18.79.
For `c1cc(Nc2ccnc(C3CC3)n2)cc(N2CCCCCC2)c1` the same measures were -1% and 0.19.
For the compound `CC(C)N1CCN(c2cccc(Nc3ncccn3)c2)CC1`, the “% Inhibition” value is listed as 5% and the Z score is on record as -1.03.
Consider `Cc1cccc(Nc2ccnc(Nc3ccc(N4CCN(C)CC4)cc3)n2)c1`, for which the “% Inhibition” value was found to be 89% and the Z score was -13.46.
On to `CCN(CCN1CCCCCC1)C(=O)NCCNc1ccncc1C`, for which the “% Inhibition” value is -11% and the Z score is listed as 2.32.
Turning to `Cc1cnccc1NCCNc1ncc(F)c(N2CCCC2)n1`, the “% Inhibition” value is reported as 25% and the Z score was -3.87.
For `Cc1cnccc1NCCNCc1cccc(OCCCCN2CCOCC2)c1`, the “% Inhibition” value is given as 95% and the Z score was -20.36.
As to `Cc1cnccc1NCCNCc1cnc(N2CCCCC2)nc1`, the “% Inhibition” value was 57% and the Z score was -12.25.
Regarding `CN(CCCNc1nccc2ncncc12)CC(F)(F)F`, the “% Inhibition” value was -2% and the Z score was 0.32.
For `Cc1cccc(-c2cccc(N3CCC(NCc4cc(C)[nH]n4)CC3)c2)c1` the same measures were -7% and 1.27.
Take `Cc1cccc(-c2cccc(N3CCC(NC[C@H]4CCC(=O)N4)CC3)c2)c1`: the “% Inhibition” value was 1% and the Z score is on record as -0.25.
`Cc1ccccc1-c1cccc(N2CCC(NCC3CCNCC3)CC2)c1`: the “% Inhibition” value was found to be 98% and the Z score was -19.56.
As to `Cc1cccc2c(NCCCCN3CCN(CCO)CC3)ncnc12`, the “% Inhibition” value was -12% and the Z score came to 1.79.
Taken in the same sequence, the figures for `NC(=O)C1CCN(CCCNc2ncnc3ccccc23)CC1` were 14% and -2.8.
For the compound `CCc1ccc2ncnc(NCCCN3CCN(CCO)CC3)c2c1`, the “% Inhibition” value came to 65% and the Z score is on record as -12.99.
With `Cc1ccc(-c2cccc3c(C(=O)NCCCN4CCC(N5CCCCC5)CC4)cc(C)nc23)cc1`, the “% Inhibition” value amounted to 98% and the Z score was -16.9.
As for `Cc1cc(O)c2cccc(-c3cccc(C(=O)NCCCN4CCCC4)c3)c2n1`, the “% Inhibition” value is -1% and the Z score amounted to 0.22.
In the case of `Cc1cnccc1NCCNC1CCN(C(=O)[C@@H]2CCCO2)CC1`, the “% Inhibition” value is reported as -9% and the Z score turned out to be 1.97.
For `Cn1cncc1[C@@H]1CNC[C@H]1CNC(=O)c1ccccc1NC1CCCCC1` the same measures were 75% and -14.83.
For `COC(CN(Cc1nc(N)nc(Nc2ccc(C)cc2)n1)Cc1nc(N)nc(Nc2ccc(C)cc2)n1)OC`, the “% Inhibition” value is listed as 85% and the Z score is recorded as -18.33.
Consider `CN(C)CCn1ncc(C(=O)NC2CCN(CC3CCCC3)CC2)c1-c1ccccc1`, for which the “% Inhibition” value was determined as 0% and the Z score is 0.06.
Consider `CCOc1cc(C(=O)NC2CCN(CC3CCCC3)CC2)cc(-c2ccccc2)c1OC`, for which the “% Inhibition” value came out at 71% and the Z score is given as -12.46.
Taken in the same sequence, the figures for `CCc1ccc2nc(NC[C@H]3CCCN3C)cc(C)c2c1` were -2% and 0.32.
Take `Cc1ccc2cc(CNC[C@H]3CCN(C4CC4)C3)ccc2n1`: the “% Inhibition” value came out at 0% and the Z score came to 0.09.
On to `Cc1ccc2nc(NC[C@H]3CCN(C4CC4)C3)cc(C)c2c1`, for which the “% Inhibition” value amounted to 55% and the Z score was -8.34.
As to `Nc1nnc(CCCNc2nccc(-c3ccncc3)n2)s1`, the “% Inhibition” value was -9% and the Z score is on record as 1.91.
With `COc1ccnc(NCCCc2nc(-c3ccncc3)cs2)n1`, the “% Inhibition” value was found to be 69% and the Z score is -13.68.
For `Clc1cc(Nc2c3ccccc3nc3ccccc23)ccc1Oc1ccc2ccccc2c1Cl`, the “% Inhibition” value was -10% and the Z score is 1.68.
Taken in the same sequence, the figures for `c1ccc2c(Nc3ccc4[nH]cnc4c3)c3ccccc3nc2c1` were 98% and -19.44.

The values are drawn from ChEMBL document CHEMBL5308541, “MAIP: An Open-Source Tool to Enrich High-Throughput Screening Output and Identify Novel, Druglike Molecules with Antimalarial Activity” (ACS Med Chem Lett, 2023).
